Unmarked numbers belong to inactive results. Records with an inconclusive call do not appear. Active and inactive are the calls of the source. Unless noted, the call rests on the fitted dose curve. Starred links: 1 amine or outer side, 2 acyl side, 3 side chain; linkers in the order of their positions; H or OH if unused. Positions of bridges follow the written chain, without caps; N, C: chain ends. Non-standard residues stand in square brackets, D forms with d. Residues, ends and D or L forms follow the SMILES beside them. Chains are numbered I, II in the order given. *: point of attachment. Actinocin(9to1) = Cc1c2oc3c(C)ccc(C(=O)[*:1])c3nc-2c(C(=O)[*:2])c(N)c1=O; NMeV = CN[CH](C(=O)O)C(C)C; Cbz = O=C(OCc1ccccc1)*; Sar = CNCC(=O)O

This note sets out measurements from PubChem BioAssay (NCATS).

One experiment in a line: Quantitative High-Throughput drug screen in 47 multiple myeloma cell lines against the NCATS MIPE library collection: KMS28BM_JCRB cell viability assay (AID 1919874; active means well fitted cell-killing curve with a large enough effect; further: nearly all actives have a fitted effect of over 35% in size; further: potency means the concentration at half of the fitted maximal effect). As to conditions: CellTiter-Glo ATP, 48 h; series mostly up to 45.8 µM; viability, % of control: at the top concentration. An outline of the steps:
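Plated at 500 cells per well, myeloma lines received MIPE 4.0 compounds by pin tool. Following 48 h culture at 37 °C, CellTiter-Glo luminescence gave viability relative to DMSO and media-only controls.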
With `CCCCCCCN(CC)CCCC(O)c1ccc(NS(C)(=O)=O)cc1` (stereo not given), the “viability, % of control” value was 104%.
With `C=Cc1c(C)c2cc3nc(cc4[nH]c(cc5nc(cc1[nH]2)C(C)=C5CCC(=O)O)c(CCC(=O)OC)c4C)[C@@]1(C)C3=CC=C(C(=O)OC)[C@H]1C(=O)OC`, the Potency was 0.418 µM (active).
On the same count and under the same terms, under `c1ccc(CNc2nc(NCc3ccccc3)c3ccccc3n2)cc1` stands 11.8 µM (active).
In the case of `Oc1cc2c(cc1O)C1c3ccc(O)c(O)c3OCC1(O)C2` (stereo not given), the “viability, % of control” value was 106%.
On the same count and under the same terms, the value for `CC(C)c1cc(C(C)C)c(CC(=O)NS(=O)(=O)Oc2c(C(C)C)cccc2C(C)C)c(C(C)C)c1` was 96.5%.
`CC(C)[C@H](CO)Nc1nc(Nc2cccc(Cl)c2)c2ncn(C(C)C)c2n1`: the Potency is 18.7 µM (active).

A further experiment is described as follows: qHTS drug screen for cell cycle checkpoint inhibitors in PARPi-resistant BRCA-mutant ovarian cancer cell lines. (AID 1963452). As to conditions: PEO1/OlaR viability, CellTiter-Glo luminescence, 96 h; active compounds read low. An outline of the steps: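 PEO1, PEO4 and PEO1/OlaR ovarian cancer cells, 600 per well, exposed 96 h at 37C to a dilution series. Viability read by CellTiter-Glo luminescence, normalized to DMSO and empty wells; activity summarized as Z-AUC.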
As for `O=C(CCCCCCC(=O)Nc1cccnc1)NO`, the Z-AUC was 0.519.
Same read-out and setting: under `CC(N[C@H]1CCCC[C@H]1NC(=O)c1ccc(Cl)cc1)c1cccc2ccccc12` (stereo not given in full) stands 0.148; under `Oc1ccc(-c2ccc(-c3cc(Nc4cccc(CNC5CC5)c4)n[nH]3)cc2)c(O)c1`, -0.35; under `CC(C)C[C@@H](C=O)NC(=O)[C@H](CC(C)C)NC(=O)[C@H](CC(C)C)NC(=O)OCc1ccccc1` (Cbz-Leu-Leu-Leu-aldehyde), -0.0586.
The same measure, in the same setting: under `Oc1ccc([C@@H]2Oc3ccc(O)cc3[C@@H]3CCC[C@@H]32)cc1` stands 0.648.
The same measure, in the same setting: under `Nc1nc(=O)n([C@H]2C[C@H](O)[C@@H](CO)O2)cc1F` stands -1.47; under `Cc1c2oc3c(C)ccc(C(=O)NC4C(=O)NC(C(C)C)C(=O)N5CCCC5C(=O)N(C)CC(=O)N(C)C(C(C)C)C(=O)OC4C)c3nc-2c(C(=O)NC2C(=O)NC(C(C)C)C(=O)N3CCCC3C(=O)N(C)CC(=O)N(C)C(C(C)C)C(=O)OC2C)c(N)c1=O` (stereo not given) (I: TVP[Sar][NMeV] / II: TVP[Sar][NMeV]; ester I:1-I:C, II:1-II:C; linker I:N-II:N via Actinocin(9to1); configuration not given here), -0.322.
Take `C#Cc1cccc(Nc2ncnc3cc(OCCOC)c(OCCO)cc23)c1`: the Z-AUC was 0.364.
Still for that read-out and setting: the value for `CC(C)Oc1ccc(C(=O)N[C@H](CNC(=O)CN(C)C)Cc2ccc(-c3cn4cccc([C@H](C)O)c4n3)cc2)cc1Cl` was -1.44.
With `CCCCCCCCc1ccc(CCC(N)(CO)CO)cc1`, the Z-AUC is -0.00924.
For the compound `O=C(O)CCCCCC(=O)NN=C1CCCC1`, the Z-AUC was 1.41.
For the compound `Cc1cnc(NC(=O)Nc2cc(Br)c(C)cc2OC[C@@H]2CNCCO2)cn1`, the Z-AUC was -0.43.
Still for that read-out and setting: under `NC1=N[C@H]2[C@H](CS[C@H]2CCCCC(=O)O)N1` stands -0.195.
Still for that read-out and setting: under `O=c1ccn([C@@H]2O[C@H](CO)[C@H](O)[C@@H]2F)c(=O)[nH]1` stands 0.179.
Same read-out and setting: the value for `CN(C)CCN1C(=O)c2cccc3cc(N)cc(c23)C1=O` was -0.488; that for `c1cc(CN2CCCNCCNCCCNCC2)ccc1CN1CCCNCCNCCCNCC1` was 0.916; that for `CN(C)c1ccc(C(=O)NCCCCCCC(=O)NO)cc1` was -1.48.
With `NC(=NCCCCCCN=C(N)N=C(N)Nc1ccc(Cl)cc1)N=C(N)Nc1ccc(Cl)cc1`, the Z-AUC was 0.994.
Regarding `COc1cc(CCc2cc(NC(=O)c3ccc(N4C[C@@H](C)N[C@@H](C)C4)cc3)n[nH]2)cc(OC)c1`, the Z-AUC is -1.36.
The same measure, in the same setting: under `CC(C)c1cnn2c(NCc3ccccc3)cc(NCCCCCCN)nc12` stands 1.27; under `CC(C)NC[C@@H](C(=O)N1CCN(c2ncnc3c2[C@H](C)C[C@H]3O)CC1)c1ccc(Cl)cc1`, 1.25.
On to `NC(=O)N1CCC(CC(=O)N2CCC([C@H]3c4ncc(Br)cc4CCc4cc(Cl)cc(Br)c43)CC2)CC1`, for which the Z-AUC is -0.923.
The same measure, in the same setting: under `Nc1nc(N)c2nc(-c3cccc(O)c3)c(-c3cccc(O)c3)nc2n1` stands 0.00904; under `CCc1c(O)cc(O)c(C(=O)c2ccc(OCCN3CCOCC3)c(OC)c2)c1CC(=O)N(CCOC)CCOC`, -0.361.
Turning to `CC(=O)SCC(Cc1ccccc1)C(=O)NCC(=O)OCc1ccccc1` (stereo not given), the Z-AUC is 0.0229.
Still for that read-out and setting: under `Nc1ccn(C2CO[C@H](CO)O2)c(=O)n1` (stereo not given in full) stands 0.13; under `CCNC(=O)c1cc2c(-c3cc(OCCN4CCCC4)c(Cl)cc3Cl)nc(N)nc2s1`, -0.792.
Take `COc1cc(C)c(Sc2cnc(NC(=O)c3ccc(CNC(C)C(C)(C)C)cc3)s2)cc1C(=O)N1CCN(C(C)=O)CC1` (stereo not given): the Z-AUC is -0.0176.
`COc1cc(O)c2c(c1)C1OC1C[C@H](O)[C@H](O)C(=O)C=CC[C@H](C)OC2=O` (stereo not given in full): the Z-AUC is 0.145.
On the same count and under the same terms, the value for `O=S(=O)(O)CCSSCCS(=O)(=O)O` was -0.0996.
The same measure, in the same setting: under `CCCc1nc(C(C)(C)O)c(C(=O)O)n1Cc1ccc(-c2ccccc2-c2nn[nH]n2)cc1` stands 0.227.
For the compound `C[C@H]1[C@@H](OC(=O)CCC(=O)O)O[C@@H]2O[C@@]3(C)CC[C@@H]4[C@H](C)CC[C@@H]1[C@@]24OO3`, the Z-AUC was -0.162.
The same measure, in the same setting: the value for `CN1C(C(=O)Nc2ccccn2)=C(O)c2sc(Cl)cc2S1(=O)=O` was 0.627; that for `CCCCCCCN(CC)CCCC(O)c1ccc(NS(C)(=O)=O)cc1` (stereo not given) was 1.02; that for `C=Cc1c(C)c2cc3nc(cc4[nH]c(cc5nc(cc1[nH]2)C(C)=C5CCC(=O)O)c(CCC(=O)OC)c4C)[C@@]1(C)C3=CC=C(C(=O)OC)[C@H]1C(=O)OC` was 0.838.
On the same count and under the same terms, the value for `c1ccc(CNc2nc(NCc3ccccc3)c3ccccc3n2)cc1` was 0.198; that for `Oc1cc2c(cc1O)C1c3ccc(O)c(O)c3OCC1(O)C2` (stereo not given) was 1.52.
Still for that read-out and setting: under `CC(C)c1cc(C(C)C)c(CC(=O)NS(=O)(=O)Oc2c(C(C)C)cccc2C(C)C)c(C(C)C)c1` stands 0.134; under `CC(C)[C@H](CO)Nc1nc(Nc2cccc(Cl)c2)c2ncn(C(C)C)c2n1`, 0.56.
